# Inconclusive results are not listed. Calls of active or inactive are those of the source. Calls follow the shape of the dose curve; as a rule, active = well fitted inhibition curve with a large enough effect; inconclusive = small, poorly fitted or top-dose-only effect; inactive = no such curve, though single readings can be large or run the other way.
# Test: Counterscreen for APE1 Inhibitors: Fluorescent Dye Displacement Validation Assay (AID 1707)
# Settings: fluorescent dye displacement from DNA; series mostly up to 57.1 µM
# Description: In order to distinguish true inhibitors of DNA-processing enzymes from promiscuous DNA-binding compounds among screening assay hits, we developed a homogeneous and miniaturized assay based on fluorescent dye displacement test as originally described by Tse and Boger (Accounts of Chemical Research (2004) 37: 61-69). The assay is based on the strong enhancement of fluorescence when Thiazole Orange (ThO) binds to double-stranded DNA: conversely, in the presence of a DNA-binding compound, Thiazole Orange is displaced from the DNA and its fluorescence is reduced.
# Buffer. 50 mM Tris-HCl (pH7.5) containing 50mM NaCl, 2 mM MgCl2, and 0.01% Tween-20.
# Buffer containing 250 nM ThO in columns 3 and 4 as negative control (no dsDNA).
# Reaction mixture: 250 nM ThO and 50 nM dsDNA at final concentration dispensed throughout the plate: in columns 1, 2, 5-48. Column 1 is neutral (100% activity).
# 5''TAMRA- TC ACC FTC GTA CGA CTC
# 3'' AG TGG GAG CAT GCT GAG
# where F denotes tetrahydrofuran.
# Control: Pintool transfer of control compound WB64 (W4761, Sigma-Aldrich) to column 2 of all assay plates as a two-fold 16-point dilution in duplicate (concentration range 5.75 uM - 0.175 nM).
# Four uL of reaction mixtures were dispensed to 1536-well Greiner black solid bottom plates. Compounds (23 nL) were transferred […] in order to measure the endpoint fluorescence using 480 nm excitation and 540 nm emission fluorescence protocol.
row,Structure (SMILES),outcome
1,C[C@]12CC[C@H](O)CC1=CCC1C2CC[C@]2(C)C(=O)CC[C@@H]12 (stereo not given in full),inactive
2,NC(Cn1ccc(=O)[nH]c1=O)C(=O)O (stereo not given),inactive
3,NCC#Cc1ccccc1,inactive
4,COC(=O)C(N)CCCN=C(N)N[N+](=O)[O-] (stereo not given),inactive
5,C[N+]1(C)C2CC(OC(=O)C(CO)c3ccccc3)CC1C1OC12 (stereo not given),inactive
6,C[C@]12CC[C@@H](O)CC1CCC1C2CC[C@]2(C)C(=O)CC[C@@H]12 (stereo not given in full),inactive
7,CCCC[N+]1(C)C2CC(OC(=O)C(CO)c3ccccc3)CC1C1OC12 (stereo not given),inactive
8,COc1cc(C=C(C#N)C#N)cc(O)c1O,inactive
9,C#CCN(C)C(C)Cc1ccccc1 (stereo not given),inactive
10,C[C@]12C=CC(=O)C=C1CCC1C2=CC[C@]2(C)[C@@H](C(=O)CN3CCN(c4cc(N5CCCC5)nc(N5CCCC5)n4)CC3)CC[C@@H]12 (stereo not given in full),inactive
11,CCCN1CCC[C@@H](c2cccc(C#N)c2)C1,inactive
12,CN1CCC23CCCC[C@H]2C1Cc1ccc(O)cc13 (stereo not given in full),inactive
13,C=CCN1CCc2cccc3c2C1Cc1ccc(O)c(O)c1-3 (stereo not given),inactive
14,C/C=C(/C)C(=O)O[C@H]1C(C)=C2C([C@@H]1OC(=O)CCCCCCC)[C@@](C)(OC(C)=O)C[C@@H](OC(=O)CCC)[C@@]1(O)[C@H]2OC(=O)[C@@]1(C)O (stereo not given in full),inactive
15,CC12CCC3C(CCC4=C(O)C(=O)CCC43C)C1CCC2=O (stereo not given),inactive
16,C[C@H]1OC[C@@H](C[N+](C)(C)C)O1,inactive
17,CCC(CO)NC(=O)[C@@H]1C=C2c3cccc4[nH]cc(c34)C[C@H]2N(C)C1 (stereo not given in full),inactive
18,CC(C)(O)C1C2OC(=O)C1[C@]1(O)C[C@H]3O[C@]34C(=O)O[C@H]2[C@]14C (stereo not given in full) (tested in a mixture with another compound),inactive
19,COc1ccc2c3c1O[C@H]1C(=O)CC[C@@]4(O)C(C2)N(CC2CC2)CCC314 (stereo not given in full),inactive
20,O=C(O)C1C2CCC(O2)C1C(=O)O (stereo not given),inactive

row,Structure (SMILES),outcome
1,Oc1cc2c(cc1O)[C@H]1c3ccccc3CNC1CC2 (stereo not given in full),inactive
2,CN1C[C@@H](CS(=O)(=O)N(C)C)C[C@@H]2c3cccc4c3c(cn4C)C[C@H]21,inactive
3,CCCN(CCC)C(=O)Cc1c(-c2ccc(Cl)cc2)nc2c(Cl)cc(Cl)cn12,inactive
4,N#CC(=Cc1ccc(O)c(O)c1)C(N)=S,inactive
5,Oc1ccc2c3c1O[C@H]1[C@@H](O)CC[C@@]4(O)C(C2)N(CC2CCC2)CCC314 (stereo not given in full),inactive
6,C[C@]12CC[C@H](OS(=O)(=O)O)CC1=CCC1C2CC[C@]2(C)C(=O)CC[C@@H]12 (stereo not given in full),inactive
7,CCN(CC)C(=O)N[C@@H]1C[C@@H]2c3cccc4[nH]cc(c34)C[C@H]2N(C)C1,inactive
8,C[C@H]1C2Cc3ccc(O)cc3[C@]1(C)CCN2CC1CC1,inactive
9,C[C@@H]1O[C@@H](O[C@H]2C[C@@H](O)[C@]3(CO)[C@H]4[C@H](O)C[C@]5(C)[C@@H]([C@@H]6COC(=O)C6)CC[C@]5(O)[C@@H]4CC[C@]3(O)C2)[C@H](O)[C@H](O)[C@H]1O,inactive
10,CC1Cc2cc3c(cc2C(c2ccc(N)cc2)=NN1)OCO3 (stereo not given),inactive
11,NNCc1cccc(O)c1,inactive
12,COc1ccc2c(c1O)-c1cccc3c1C(C2)N(C)CC3 (stereo not given),inactive
13,Nc1ncnc2c1ncn2[C@@H]1O[C@H](COP(=O)(O)CP(=O)(O)OP(=O)(O)O)[C@H](O)[C@H]1O,inactive
14,CCNC(=O)[C@H]1O[C@@H](n2cnc3c(N)ncnc32)[C@H](O)[C@H]1O,inactive
15,CC(C)[C@@]1(NC(=O)[C@@H]2C[C@@H]3c4cccc5[nH]cc(c45)C[C@H]3N(C)C2)O[C@@]2(O)C3CCCN3C(=O)[C@H](Cc3ccccc3)N2C1=O (stereo not given in full),inactive
16,CCCN1CCC[C@@H]2Cc3n[nH]cc3C[C@H]21,inactive
17,CCCN1CCc2cccc3c2C1Cc1ccc(O)c(O)c1-3 (stereo not given),inactive
18,CCCN1CCCC(c2cccc(O)c2)C1 (stereo not given),inactive
19,C=CCN1CC[C@@]2(C)c3cc(O)ccc3CC1[C@@H]2C,inactive
20,O=C(OC1CCN(CCCl)CC1)C(c1ccccc1)c1ccccc1,inactive
